HP1b binding inh: HP1-beta chromodomain-methylated histone interaction inhibition | P83916 | AlphaScreen HP1-beta / biotin-H3K9me3 peptide binding | Potency, µM (top dose mostly 114 µM), usual class: inhibitors | hit rate 0.56% among 390,000; further: nearly all actives have a fitted effect of over 70% in size
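HP1-beta protein (50 nM final) preincubated 30 min at room temperature with biotinylated H3(1-18)K9me3 peptide (50 nM) in PBS pH 7.4, 0.01% Tween-20, then compound added for 30 min. AlphaScreen streptavidin donor/nickel chelate acceptor beads (10 ug/mL final), 30 min dark, luminescence read.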
G9a block: blocks human histone lysine methyltransferase G9a; Q96KQ7; G9a H3K9 monomethylation, AlphaScreen, 2 h; Potency, µM (top dose mostly 102 µM), most hits filed as inhibitors; hit rate 8.8% among 350,000; AID 504332; further: nearly all actives have a fitted effect of over 75% in size
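Methyltransferase reactions run at room temperature for 2 h (20 nM enzyme, 500 nM biotin-H3K9 peptide, 20 uM SAM) after a 15 min compound preincubation; product detected by AlphaScreen beads and anti-H3K9me1 antibody.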
PI5P4K alpha inh: blocks human PI5P4K alpha kinase activity; PI5P4Kalpha enzyme, ADP-Glo luminescence, 60 min; hits give low values; P48426; hit rate 1.2% among 330,000; max response, %; active means max response of -50% or lower; inconclusive means between -30% and -50%; inactive means -30% or higher; further: value at the top dose of about 77 µM
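Controls without substrate or without enzyme flank wells where PI5P4Kalpha converts substrate using 5 microM ATP (final). Incubation lasts 60 minutes at room temperature; ADP formed is read by ADP-Glo luminescence.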
PLK1 PBD inh: blocks phosphopeptide binding to human PLK1 polo-box domain; Plk1 PBD binding of FITC phosphopeptide, fluorescence polarization; Potency, µM, most hits filed as inhibitors; hit rate 2.8% among 360,000; AID 720504; further: series mostly up to about 57 µM; nearly all actives have a fitted effect of over 65% in size
Target sequence (P53350 whole entry, looked up, the tested form may be a part): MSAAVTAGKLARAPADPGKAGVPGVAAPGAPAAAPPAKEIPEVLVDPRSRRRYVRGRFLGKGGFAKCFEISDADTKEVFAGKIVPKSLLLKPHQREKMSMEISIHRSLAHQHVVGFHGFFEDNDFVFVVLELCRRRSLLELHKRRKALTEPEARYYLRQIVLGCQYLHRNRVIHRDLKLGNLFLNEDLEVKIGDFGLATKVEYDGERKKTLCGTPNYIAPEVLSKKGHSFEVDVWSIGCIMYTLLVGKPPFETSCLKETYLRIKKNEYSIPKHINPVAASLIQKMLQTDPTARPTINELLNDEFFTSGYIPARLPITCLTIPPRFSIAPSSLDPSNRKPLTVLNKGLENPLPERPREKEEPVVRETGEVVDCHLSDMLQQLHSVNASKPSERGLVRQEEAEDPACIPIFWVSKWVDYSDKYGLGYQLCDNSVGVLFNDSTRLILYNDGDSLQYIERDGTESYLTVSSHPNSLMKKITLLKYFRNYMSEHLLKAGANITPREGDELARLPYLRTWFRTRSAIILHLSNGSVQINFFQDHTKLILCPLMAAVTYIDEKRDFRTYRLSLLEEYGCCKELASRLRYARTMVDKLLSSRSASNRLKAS
BAZ2B inh: inhibitors of human BAZ2B bromodomain. hit rate 4.4% among 360,000. AID 504333. Potency, µM (series often up to 114 µM), usual class: inhibitors. Q9UIF8. AlphaScreen BAZ2B-H3K14Ac peptide displacement; further: nearly all actives have a fitted effect of over 60% in size
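AlphaScreen luminescence quantifies BAZ2B engagement of H3K14Ac peptide; the protein and biotinylated peptide are both at 50 nM final, buffer PBS pH 7.4 with 0.01% Tween-20, all steps at room temperature.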
JMJD2A Tudor: JMJD2A Tudor domain (human) inhibition; AlphaScreen JMJD2A-Tudor / H3K4me3 peptide binding; hit rate 4.4% among 390,000; O75164; Potency, µM (highest dose often 114 µM), actives largely listed as inhibitors; further: nearly all actives have a fitted effect of over 50% in size
A number is an active result; i = inactive; ? = inconclusive; nt = not tested or not shown; [ ] = another dose, or the depositor's remark. Compounds with a hit are over-represented: about 12% of the library has one in this group of screens. Unless noted, the call rests on the fitted dose curve; in most records, active means well fitted curve in the direction sought with a large enough effect; inconclusive means small, poorly fitted or top-dose-only effect, or another doubt; inactive means no such curve, though single readings can be large; an effect the other way counts as inactive or inconclusive.

SMILES	HP1b binding inh	G9a block	PI5P4K alpha inh	PLK1 PBD inh	BAZ2B inh	JMJD2A Tudor
CC(C)(C)c1cc(/C=C(\C#N)C(N)=S)cc(C(C)(C)C)c1O	nt	28µM	nt	nt	nt	nt
O=C(NCCNCCO)C1(C(F)(F)F)CC(CCc2ccccc2)CCCO1 (centres undefined)	i	nt	nt	nt	nt	i
C=CCn1c(C)cc(C(=O)CSc2nc3ccccc3[nH]2)c1C	i	?	nt	i	?	?
Cc1ccc(CNC(=O)c2cc3c(-c4ccc(Cl)cc4)nn(C)c3s2)o1	i	50µM	i	i	i	i
O=[N+]([O-])c1ccc([N+](=O)[O-])c(Nc2ccc(N3CCOCC3)cc2)c1	?	i[12.7 µM]	i	i	18µM	18µM
O=C(NCc1cccs1)c1ccc2c(c1)sc1nc(-c3ccccc3)cn12	i	i	nt	nt	i	i
N=C1/C(=C\c2ccc(SCc3ccco3)o2)C(=O)N=C2SC=NN12	i	i	-58.4	?	?	?
CN(Cc1ccccc1)C(=O)[C@@H]1CCCN1C(=O)[C@@H]1CCCN1C(=O)c1cccs1	nt	nt	i	i	nt	nt
Cc1[nH]nc2c1C(c1ccc(-c3ccc(Cl)cc3)o1)C(C#N)=C(N)O2 (centres undefined)	i	79.4µM	i	?	39.8µM	?
COc1ccc(OCC(=O)NCc2ccc3c(c2)CCN3C(=O)c2cccc(C)c2)cc1	i	i	nt	nt	i	i
N#CCC(=O)Nc1ccc(C(=O)OCC(=O)Nc2ccc3ccccc3c2)cc1	i	i[12.7 µM]	-51.3	i	i	i
S=c1[nH]nc(-c2ccccn2)n1/N=C/c1ccccc1	i	?	i	i	11µM	2.8µM
CC(C)(C)OC(=O)N1CCC(NC(=O)c2[nH]cnc2C(=O)Nc2ccon2)CC1	i	i[0.501 µM]	i	i	56µM	i
CC(C[N+](C)(C)C)OC(=O)C1(c2ccccc2)CCCC1 (centres undefined)	i	i[12.7 µM]	i	i	i	i
C[C@@H]1O[C@@H](OCCC(=O)O)[C@H](O)C[C@H]1O	i	nt	i	i	nt	i
COc1ccccc1-c1nnc(SCC(=O)c2ccc(F)cc2)n1-c1ccccc1	i	?	nt	nt	?	i
Cc1ccccc1NCc1ccccc1O	i	40µM	i	i	56µM	?
O=C(COC(=O)c1ccc(NS(=O)(=O)c2cccs2)cc1)NCc1ccco1	i	?	-72	?	32µM	i[11.4 µM]
CCCC(=O)Nc1nc(-c2ccc3c(c2)CCN3S(C)(=O)=O)cs1	i	i	nt	i	i	i
O=C(CN1C(=O)c2ccccc2C1=O)Nc1nnc(C2CCCO2)s1 (centres undefined)	i	45µM	nt	i	i	i
COc1ccc(-c2cc(-c3ccc(O)cc3)nc(N)c2C#N)cc1OC	i	i	i	i	i	i
CC(C)c1ccc(C2c3[nH]c4ccccc4c3C[C@H]3C(=O)N(c4ccccc4C(=O)N4CCC[C@@H]4C(=O)O)C(=O)N23)cc1 (some centres undefined)	i	i[12.7 µM]	i	42.3µM	i	i
CCOc1ccc(CC(=O)N2CCc3cc(OC)c(OC)cc3C2COc2ccc3c(C)cc(=O)oc3c2)cc1 (centres undefined)	i	i	nt	nt	i	i
O=C(CSc1nc(-c2ccccc2)nc2c1CCCC2)c1ccc(F)cc1	i	i	nt	nt	i	i
Cc1ccc(CNS(=O)(=O)c2ccc3c(c2)n(C)c(=O)n3C)cc1	i	i	i	i	i	i
SMILES	HP1b binding inh	G9a block	PI5P4K alpha inh	PLK1 PBD inh	BAZ2B inh	JMJD2A Tudor
O=C(COC(=O)c1cnc(Cl)c(Cl)c1)NCc1cccs1	i	i[0.0925 µM]	i	?	i	22µM
Cc1ccccc1-c1nc(C#N)c(N2CCC(C)CC2)o1	?	35.5µM	i	i	?	?
CCOc1ccc(-n2cc(-c3ccccc3)c3c(N4CCOCC4)ncnc32)cc1	i	?	i	i	25.1µM	i
COc1ccc(N2CCN(C(c3ccco3)c3sc4nc(C)nn4c3O)CC2)cc1 (centres undefined)	i	44.7µM	i	i	?	i
O=C(NCCSC1CCCCC1)c1ccccc1	i	71µM	i	i	i	i
COc1cc(-c2nnc(NC(=O)CS(=O)(=O)c3ccc(F)cc3)o2)cc(OC)c1OC	i	i	i	i	56µM	40µM
O=[N+]([O-])c1cccc(Nc2nc(Cl)nc(Cl)n2)c1	i	?	i	i	89µM	i
Cc1ccc(NCC(=O)Nc2c(C)n(C)n(-c3ccccc3)c2=O)cc1S(=O)(=O)N(C)C	i	i	i	i	i	i
O=C(C#Cc1ccccc1)c1ccc([N+](=O)[O-])cc1	i	10µM	i	0.474µM	?	i
CCCc1cc(=O)oc2c(CN3CCCC3)c(O)ccc12	i	i	i	i	i	i
CCCOC(=O)c1c(NC(=O)C2C3C=CC(C3)C2C(=O)O)sc2c1CCC(C)C2 (centres undefined)	?	8.9µM	-59	5.3µM	?	28µM
O=C(Nc1ccc2oc(=O)ccc2c1)c1cc([N+](=O)[O-])ccc1N1CCOCC1	i	i	i	i	i	i
COc1ccccc1C(=O)NCCC(=O)N1CCN(S(=O)(=O)c2ccccc2C(F)(F)F)CC1	i	i	i	i	i	i
N#Cc1cccc(NC(=O)N2CCCC3(CCN(C(=O)c4cc(C(F)(F)F)cc(C(F)(F)F)c4)CC3)C2)c1	nt	i[12.7 µM]	nt	nt	nt	nt
COc1ccc(-n2nc(C(=O)NCC(=O)NCCCN3CC(C)CC(C)C3)c3ccccc3c2=O)cc1Cl (centres undefined)	i	i	i	i	i	i
O=C(NC(=S)Nc1ccccc1Cl)c1cncc(Br)c1	i	nt	i	i	i	i
Cc1cccc(N2C(=O)CC(Sc3ccccc3C(=O)O)C2=O)c1 (centres undefined)	i	?	i	i	i	44.7µM
Cc1cc(C)cc(NC(=O)c2cc(S(=O)(=O)N3CCCCC3)c[nH]2)c1	i	i	nt	nt	i	i
Cc1ccc(NC(=O)Cn2c(=O)n(Cc3ccccc3)c(=O)c3c(C)c(C)sc32)c(C)c1	i	i	nt	nt	i	i
COc1ccccc1NC(=S)NNC(=O)c1ccccc1	i	nt	i	i	nt	i
CNC(=O)c1[nH]cnc1C(=O)NCC(=O)OC(C)(C)C	i	?	i	i	i	i
COc1ccc2c(c1)c1ncnc(N3CCN(Cc4ccc5c(c4)OCO5)CC3)c1n2C	nt	i	nt	nt	i	nt
Cc1ccc(S(=O)(=O)N2CCOCC2)cc1NC(=O)CSc1nc2ccccc2c(=O)n1Cc1ccccc1	i	i	i	i	i	i
Cc1cccc(NC(=O)C2CC(=O)n3ncnc3N2)c1 (centres undefined)	i	i	i	i	i	i
O=C(/C=C/c1ccc2c(c1)OCCCO2)c1ccc2ccccc2c1O	25µM	11µM	i	i	10µM	28µM
Cc1c(C(=O)O)[nH]c2ccc([N+](=O)[O-])cc12	?	?	i	?	79µM	79µM

Screening data (PubChem)
